Records with an inconclusive call do not appear. Activity calls are given as the source filed them. Calls come from the whole dose curve; as a rule, active = well fitted cell-killing curve with a large enough effect; inconclusive = small, poorly fitted or top-dose-only effect, or effect the other way; inactive = flat fitted curve, though single readings scatter.
Tested on: Tov112D
Test: Primary qHTS to identify gynecologic anti-cancer compounds using libraries of approved drugs and bioactive compounds (AID 1345084); note: nearly all actives have a fitted effect of over 55% in size
Conditions: Gynecologic cancer cell panel viability, ATPlite luminescence, 48 h; series mostly up to 57.5 µM; activity change, negative = cytotoxicity: at the top concentration
Outline: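 Five-point cytotoxicity, 48 h drug exposure at 37 C, 5% CO2, on cells seeded 16 h beforehand. ATP content read by ATPlite luminescence.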
% is set by controls: 0 for no effect and ±100 for the full control effect; potency is the fitted concentration of half-maximal effect.

Row | Compound | activity change, negative = cytotoxicity | Potency
1 | COCCOc1cnc2ccn([C@H](C)c3nnc4c(F)cc(-c5cnn(C)c5)cn34)c(=O)c2c1 | 19.5% (inactive) | 
2 | COc1cc(O)cc(/C=C/c2ccc(O[C@@H]3O[C@H](CO)[C@@H](O)[C@H](O)[C@H]3O)cc2)c1 | -3.35% [at 25.3 µM] (inactive) | 
3 | CC(CCC1(O)OC2CC3C4CCC5CC(O[C@@H]6O[C@H](CO)[C@@H](O)[C@H](O)[C@H]6O[C@@H]6O[C@@H](C)[C@H](O)[C@@H](O)[C@H]6O)C(O)CC5(C)C4CCC3(C)C2C1C)CO[C@@H]1O[C@H](CO)[C@@H](O)[C@H](O)[C@H]1O (stereo partly drawn) | 18.3% [at 11.6 µM] (inactive) | 
4 | CC1=CC(=O)CC(C)(C)[C@@]1(O)CC[C@@H](C)O[C@@H]1O[C@H](CO)[C@@H](O)[C@H](O)[C@H]1O | 3.46% [at 38.5 µM] (inactive) | 
5 | C=C1[C@@H]2CC[C@@H]3[C@@](CCC4C(C(=O)O)(C(=O)O)C[C@@H](O[C@@H]5O[C@H](CO)[C@@H](O)[C@H](O)[C@H]5OC(=O)CC(C)C)C[C@]43C)(C2)[C@H]1O (stereo partly drawn) | -35.7% [at 25.3 µM] (inactive) | 
6 | C/C=C(\C)C(=O)O[C@H]1[C@@H](O[C@]2(COC(=O)CC(C)C)O[C@H](COC(=O)C(C)CC)[C@@H](OC(C)=O)[C@@H]2O)O[C@H](COC(C)=O)[C@@H](O)[C@@H]1O (stereo partly drawn) | -2.79% [at 25.3 µM] (inactive) | 
7 | C/C=C/C=C/C(O)=C1\C(O)=C(C)C(=O)[C@@]2(C)OC(=O)[C@@](C)(NC(=O)/C=C/C(=O)O)[C@@H]12 | -8.28% [at 25.3 µM] (inactive) | 
8 | Cc1nc(Nc2n[nH]c3c2CN(C(=O)NC(CN(C)C)c2ccccc2)C3(C)C)c2sccc2n1 (stereo not drawn) |  | 6.31 µM (active)
9 | C[C@@H]1O[C@@H](O[C@H]2[C@H](O)[C@@H](O)[C@H](O[C@H]3[C@H](O[C@H]4CC[C@@]5(C)C(=CC[C@@H]6C5CC[C@]5(C)[C@@H]7[C@H](C[C@@H]65)O[C@]5(CC[C@@](C)(CO[C@@H]6O[C@H](CO)[C@@H](O)[C@H](O)[C@H]6O)O5)[C@H]7C)C4)O[C@H](CO)[C@@H](O)[C@@H]3O)O[C@@H]2CO)[C@H](O)[C@H](O)[C@H]1O (stereo partly drawn) | 13% [at 11.6 µM] (inactive) | 
10 | O=C(Nc1c(-c2cccs2)nc2ccccn12)c1ccc(Cl)cc1 | -0.262% (inactive) | 
11 | CC1(C)CC[C@]2(C(=O)O)CC[C@]3(C)C(=CCC4[C@@]5(C)CC[C@H](O[C@@H]6O[C@H](C(=O)O)[C@@H](O[C@@H]7OC[C@@H](O)[C@H](O)[C@H]7O)[C@H](O)[C@H]6O)C(C)(C)C5CC[C@]43C)C2C1O (stereo partly drawn) | 13.7% [at 25.3 µM] (inactive) | 
12 | NCc1ccc(Nc2ncc(F)c(Nc3ccccc3)n2)cc1 | -20.2% (inactive) | 
13 | CNC(C)C(=O)NC(C(=O)N1CCCC1c1nc(C(=O)c2ccc(F)cc2)cs1)C1CCCCC1 (stereo not drawn) | -13.6% (inactive) | 
14 | CC(=O)NC1=NN(C(C)=O)C(C)(c2ccccc2)S1 (stereo not drawn) |  | 3.16 µM (active)
15 | C=C[C@]1(C)C[C@H](O)[C@@H]2[C@H](OC(=O)[C@@H]2C)C1/C(C)=C/O[C@@H]1O[C@H](CO)[C@@H](O)[C@H](O)[C@H]1O (stereo partly drawn) | -0.861% [at 25.3 µM] (inactive) | 
16 | Cc1cc(C(=O)Nc2cccc(C(=O)Nc3cccc(C(F)(F)F)c3)c2)on1 | 15.7% (inactive) | 
17 | Cc1nc(NC(=O)N2CCCC2C(N)=O)sc1-c1csc(C(C)(C)C)n1 (stereo not drawn) | -25.1% (inactive) | 

Row | Compound | activity change, negative = cytotoxicity | Potency
18 | O=C1CCC=CC1(O)C(=O)OCc1ccccc1O[C@@H]1O[C@H](CO)[C@@H](O)[C@H](O)[C@H]1O (stereo partly drawn) | -22.6% [at 25.3 µM] (inactive) | 
19 | CC(C)c1nnc(-c2ccc(-c3ccccc3)nc2)n1-c1cccc2nonc12 | 0.166% (inactive) | 
20 | O=C(NCc1ccc(F)cc1)C(=O)c1c[nH]c2ccccc12 | -19.1% (inactive) | 
21 | Nc1nc2c(c(N3CCNCC3)n1)CCC1=C2[C@@H]2CCCC[C@@H]2O1 | -1.2% (inactive) | 
22 | CC1(C)CCC[C@@]2(C)C1[C@H](OC(=O)/C=C/C=C/C(=O)O)C=C1COC(=O)[C@@]12O (stereo partly drawn) | 6.7% [at 38.5 µM] (inactive) | 
23 | CC(C)(C)OC(=O)N1CCC(OCc2nc(-c3ccncc3)no2)CC1 | 9.52% (inactive) | 
24 | C[C@@H]1CC[C@]2(C(=O)O[C@@H]3O[C@H](CO)[C@@H](O)[C@H](O)[C@H]3O)CC[C@]3(C)C(=CCC4[C@@]5(C)C[C@@H](O)[C@H](O)[C@](C)(C(=O)O)C5CC[C@]43C)[C@@H]2[C@]1(C)O (stereo partly drawn) | 8.72% [at 25.3 µM] (inactive) | 
25 | FC(F)(F)c1cc(-c2ncn(/C=C\c3nnco3)n2)cc(C(F)(F)F)c1 | -13.5% (inactive) | 
26 | CCCCNc1ccc(-c2ccc(CN3CCOCC3)cn2)c(NC2CCC(O)CC2)c1 (stereo not drawn) | -5.15% [at 25.3 µM] (inactive) | 
27 | CC1(CCOC2OC(CO)C(O)C(O)C2O)CCC23OC2(C1)C(O)CC1C(C)(C(=O)O)CCCC13C (stereo not drawn) | -3.9% [at 25.3 µM] (inactive) | 
28 | CC(C)c1cc2c(c(O)c1O)[C@@]13CCCC(C)(C)[C@@H]1[C@H](OC3=O)C2=O | 0.842% [at 38.5 µM] (inactive) | 
29 | CC(=O)OC1/C(C)=C/C(=O)C(OC(C)=O)C(C)(C)/C=C/C(C)C(=O)C2(OC(C)=O)CC(C)C(OC(=O)c3ccccc3)C12 (stereo not drawn) | 8% [at 25.3 µM] (inactive) | 
30 | NC(=O)c1csc(C2OC(CO)C(O)C2O)n1 (stereo not drawn) | 12.8% (inactive) | 
31 | CC(=O)N1CCN(Cc2ccc([C@H](C)Nc3nccc(N4C(=O)OC[C@@H]4C(C)C)n3)cc2)CC1 | 6.78% (inactive) | 
32 | CC(C)[C@@H](CS(=O)(=O)C(C)C)N1C(=O)[C@@](C)(CC(=O)O)C[C@H](c2cccc(Cl)c2)[C@H]1c1ccc(Cl)cc1 | 2.37% (inactive) | 
33 | C[C@@H]1O[C@@H](O[C@H]2[C@H](OC(=O)[C@]34CCC(C)(C)C[C@H]3C3=CCC5[C@@]6(C)C[C@H](O)[C@H](O[C@@H]7O[C@H](CO)[C@@H](O)[C@H](O)[C@H]7O)[C@@](C)(CO)C6[C@H](O)C[C@@]5(C)[C@]3(C)CC4)OC[C@H](O)[C@@H]2O)[C@H](O)[C@H](O)[C@H]1O[C@@H]1OC[C@@H](O)[C@H](O[C@@H]2OC[C@](O)(CO)[C@H]2O)[C@H]1O (stereo partly drawn) | 7.29% [at 6.55 µM] (inactive) | 
